Screening results (PubChem BioAssay)
IL1B secr inh: qHTS for Inhibitors of Inflammasome Signaling: IL-1-beta AlphaLISA Primary Screen; THP-1 LPS/ATP IL-1B secretion, AlphaLISA, 16 h; active compounds read low; activity change, % at 57.5 µM; 360,000 compounds, 4.7% hits; in the data active = activity change below about -50%; inconclusive = mostly about -30% to -49%
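Secreted IL-1B measured by AlphaLISA bead assay after 16 h compound exposure of THP-1 cells; compounds (final up to 57.5 uM) added 1 h before LPS (250 ng/mL) and ATP (1.25 mM) stimulation; lower signal means less secretion.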
DT40 TDP1 no CPT: qHTS for Inhibitors of human tyrosyl-DNA phosphodiesterase 1 (TDP1): qHTS in cells in absence of CPT; DT40 Tdp1-/- hTDP1 cells, no CPT, ATP luminescence, 48 h; Potency, µM (series often up to 46.2 µM), hits mostly inhibitors; 420,000 compounds, 15% hits; also: nearly all actives have a fitted effect of over 55% in size
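Chicken DT40 Tdp1-/- cells complemented with human TDP1, screened without camptothecin (DMSO vehicle only), 400 cells/well. Compounds pin-transferred, cells incubated at 37 °C for at least 48 hr. Growth read as ATP-dependent luminescence (CellTiter-Glo, 30 min at RT).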
HepG2 viability: qHTS for Inhibitors of TGF-b: Cytotox Counterscreen; HepG2 CAGA-GFP viability, ATP luminescence, 18 h; Potency, µM (series often up to 46.1 µM), usual class: cytotoxic; 410,000 compounds, 0.76% hits
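HepG2 CAGA-GFP cells (1000/well, DMEM with 1% FBS) received compound, then TGF-beta at 500 pg/mL final, and were incubated 18 hours at 37 degrees C. Viability was read by CellTiter-Glo luminescence. Media-only wells were set as complete cell-killing and DMSO as no toxicity.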
TDP1 inh: qHTS Assay for Inhibitors of Tyrosyl-DNA Phosphodiesterase (TDP1) | recombinant TDP1, AlphaScreen DNA substrate cleavage | Potency, µM (doses to about 130 µM), actives largely listed as inhibitors | 350,000 compounds, 0.28% hits | AID 485290, 2010 | Tyrosyl-DNA phosphodiesterase 1 (Homo sapiens), Q9NUW8; also: nearly all actives have a fitted effect of over 40% in size
Target sequence (Q9NUW8 whole entry, looked up): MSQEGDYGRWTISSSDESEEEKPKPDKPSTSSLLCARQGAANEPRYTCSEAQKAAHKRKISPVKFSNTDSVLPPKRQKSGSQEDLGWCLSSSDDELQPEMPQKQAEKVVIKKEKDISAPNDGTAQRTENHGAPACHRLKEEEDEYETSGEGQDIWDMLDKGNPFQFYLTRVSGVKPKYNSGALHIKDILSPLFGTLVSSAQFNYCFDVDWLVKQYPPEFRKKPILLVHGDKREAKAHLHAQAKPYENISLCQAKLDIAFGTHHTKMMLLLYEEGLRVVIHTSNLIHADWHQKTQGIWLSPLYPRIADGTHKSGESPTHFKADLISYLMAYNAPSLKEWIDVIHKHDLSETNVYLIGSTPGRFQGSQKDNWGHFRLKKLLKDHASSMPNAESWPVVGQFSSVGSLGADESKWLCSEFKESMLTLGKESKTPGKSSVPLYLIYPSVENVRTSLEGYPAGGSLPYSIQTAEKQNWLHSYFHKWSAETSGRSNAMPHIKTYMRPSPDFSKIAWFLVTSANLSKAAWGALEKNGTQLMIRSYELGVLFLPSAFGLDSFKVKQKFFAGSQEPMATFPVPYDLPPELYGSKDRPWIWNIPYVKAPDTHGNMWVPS
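Tdp1 1 nM final; 15 min RT w/ cpd; substrate 15 nM, 5 min; beads 10 ug/ml, 10 min; AlphaScreen read. Neg ctrl: no enzyme.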
TGFb SMAD3 inh: qHTS for Inhibitors of TGF-b | HepG2 CAGA-GFP TGF-b/SMAD3 reporter, GFP fluorescence, 18 h; TGF-beta stimulated, 500 pg/mL final | Potency, µM (titrated, usually from 46.1 µM), hits mostly inhibitors | 410,000 compounds, 1.2% hits; also: nearly all actives have a fitted effect of over 65% in size
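Inhibition was scored as loss of TGF-beta-induced (500 pg/mL final, 18 hours, 37 degrees C) GFP in HEPG2 cells carrying a CAGA-GFP reporter, in DMEM with 1% FBS. Well GFP was summed per cell; Activity was normalised to unstimulated and stimulated DMSO wells, then concentration-response fitting.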
TDP1 cell CPT: qHTS for Inhibitors of human tyrosyl-DNA phosphodiesterase 1 (TDP1): qHTS in cells in presence of CPT; 420,000 compounds, 12% hits; Potency, µM (titrated, usually from 46.2 µM), actives largely listed as inhibitors; chicken DT40 Tdp1-/-;hTDP1 cells + 20 nM CPT, ATP luminescence, 48 h; also: nearly all actives have a fitted effect of over 55% in size
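Cell growth measured by CellTiter-Glo luminescence after a minimum 48 h, 37 C compound exposure with 20 nM CPT in Tdp1-knockout DT40 cells stably expressing hTDP1, seeded 400/well; qHTS titration format.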
A number is an active result; – = inactive; ? = inconclusive; · = not tested or not shown; [ ] = another dose, or the depositor's remark. Only some compounds are listed: those with a hit (about 18% of all), similar ones and a draw of the others. Unless noted, calls follow the shape of the dose curve; as a rule, active = well fitted curve in the direction sought with a large enough effect; inconclusive = small, poorly fitted or top-dose-only effect, or another doubt; inactive = no such curve, though single readings can be large; an effect the other way counts as inactive or inconclusive.

SMILES	IL1B secr inh	DT40 TDP1 no CPT	HepG2 viability	TDP1 inh	TGFb SMAD3 inh	TDP1 cell CPT
CCCCC1=CC2=C(OC(C)=O)C(=O)C(C)(OC(=O)CC)C(=O)C2=CO1 (stereo not given)	·	·	·	–	·	·
COCCNc1nc2c(S(=O)(=O)c3ccccc3)nnn2c2ccc(Cl)cc12	·	?	–	–	–	–
C=CCC[C@H](Cc1ccc(F)cc1)C(=O)OC[C@@H](C)NC(=O)[C@H](CC=C)CC(=O)NCCO	–	?	–	–	–	–
Cc1cc([N+](=O)[O-])ccc1NC(=O)CSc1nncn1-c1ccccn1	–	?	–	–	–	?
Cn1c(NCCc2ccncc2)nc2cc(-c3ccccc3)sc2c1=O	–	?	–	·	–	26µM
CCCS(=O)(=O)c1ncc(Cl)c(C(=O)Nc2c(C(=O)Nc3ccccc3)oc3ccccc23)n1	·	2.6µM	–	–	?	2.1µM
COc1ccc(S(=O)(=O)N2CCN(Cc3ccccc3OC)CC2)cc1	–	?	–	·	–	–
CS(=O)(=O)c1ccc(C(=O)OCC(=O)N2CCOCC2)cc1[N+](=O)[O-]	·	·	8.91µM	·	7.08µM	·
Cc1nc(-c2ccccc2)sc1CCNC(=O)c1ccco1	·	·	–	–	–	·
CCN(CC)CCSc1nnc2c3cc(C)ccc3n(Cc3ccccc3)c2n1	-67	21µM	–	–	?	?
CCCCCn1c(Sc2nc3ccccc3s2)nc2c1c(=O)[nH]c(=O)n2C	–	?	–	–	–	16µM
CC1=C(C(=O)Nc2cccc(C(=O)N3CCN(c4cccc(C(F)(F)F)c4)CC3)c2)SCCO1	-60.7	25.9µM	–	–	?	14.6µM
CC(Sc1ccc(Cl)cc1)C(=O)NNC(=O)c1ccccc1O (stereo not given)	–	7.3µM	–	–	–	16µM
NC(Cc1ccc(C(F)(F)F)cc1)c1csc(Nc2ccc(C(=O)c3ccccc3)cc2)n1 (stereo not given)	-70	?	22µM	·	?	?
CCOc1cc(/C=C/c2nc3ccccc3s2)ccc1OCC(=O)N1CCOCC1	–	21µM	–	–	?	–
O=C(CS(=O)(=O)c1cccc2nsnc12)N1CCN(c2ccccc2F)CC1	·	–	–	–	16µM	–
COc1ccc(Nc2ncnc3sc(-c4ccccc4)cc23)cc1	–	?	–	–	–	–
COc1cc(C(=O)Nc2ccc(-c3nc4cc(C)ccc4o3)c(O)c2)cc(OC)c1OC	·	8.2µM	–	–	–	12µM
COc1cc(O)c(C(CCN2CCCC2)c2ccc(N(C)C)cc2)c(OC)c1 (stereo not given)	–	20.6µM	–	–	?	14.6µM
COc1ccc(OC)c(S(=O)(=O)NCCc2ccccc2)c1	–	–	–	–	–	?
Cc1cc(-c2ccc(S(=O)(=O)Nc3cccc(Cl)c3C)cc2)on1	·	6.51µM	–	–	?	6.51µM
Cc1ccc2nc(Nc3nc(CSc4nnc(C)s4)cc(=O)[nH]3)nc(C)c2c1	-88	15µM	–	–	–	?
COC(=O)Oc1ccc(/C=C/C(=O)OC(C)C)cc1OC(=O)OC	–	9.2µM	–	–	–	?
COc1ccc(C(=O)NCCn2cc(SCC(=O)Nc3cccc(C)c3)c3ccccc32)cc1	·	?	–	–	?	16µM
COc1cc2cncnc2cc1OCCCCC(N)=O	·	–	·	·	·	–
SMILES	IL1B secr inh	DT40 TDP1 no CPT	HepG2 viability	TDP1 inh	TGFb SMAD3 inh	TDP1 cell CPT
CCCCCCCOc1ccc(OC(=O)c2cccnc2)cc1	–	8.2µM	–	–	–	5.2µM
O=C(CNC(=O)c1ccccc1)N=Nc1c(O)[nH]c2ccc(Br)cc12	–	–	–	–	–	?
CCCCCn1c(C(Cc2ccccc2)NC(C)=O)nc2ccccc21 (stereo not given)	–	26µM	–	–	–	?
CC(NC(=O)Nc1ccc(Cl)cc1)C(c1cccs1)N1CCOCC1 (stereo not given)	–	?	–	–	–	?
CC(C)CC(=O)NC(NC(=S)Nc1ccccc1)C(Cl)(Cl)Cl (stereo not given)	-77	?	–	–	–	?
COc1ccc(OC)c(NS(=O)(=O)c2cccs2)c1	–	–	–	–	–	–
Cc1ccccc1C(=O)NC1CCN(CC(=O)N2CCCCC2C)CC1 (stereo not given)	–	–	–	·	–	–
Cc1ccc(-c2nc3ccccc3[nH]2)cc1NC(=S)NC(=O)c1ccccc1Br	-56	15µM	–	–	?	?
CCc1c(C)sc2c1CCN(C(=O)Nc1ccccc1C(=O)OC)C2c1ccc(F)cc1 (stereo not given)	·	?	–	–	–	?
Cc1cc(C)nc(SCC(=O)NN=Cc2ccc(C)o2)n1	–	–	–	–	–	–
CN[C@H]1CCc2cc(OC)c(OC)c(OC)c2-c2ccc(OC)c(=O)cc21	–	0.13µM	–	·	–	0.021µM
Cn1c(C(=O)N2CCN(c3cccc(C(F)(F)F)c3)CC2)cc2sccc21	–	?	–	–	?	–
CCOC(=O)c1ccc(NC(=O)c2sc3nc(N4CCOCC4)c4c(c3c2N)CCCC4)cc1	–	16µM	–	–	–	?
Nc1nnnn1/N=C/c1ccccc1C(F)(F)F	–	18.4µM	–	–	–	11.6µM
COc1ccc2sc(-c3ccc(SC)cc3)c(C#CCO)c2c1	–	?	–	–	?	18µM
Cc1nc2cc(-c3cccc(F)c3)nn2c(C)c1CCC(=O)N1CCN(c2ccccn2)CC1	–	–	–	·	–	–
O=C(Nc1cccc(S(=O)(=O)NCc2ccco2)c1)c1cc(-c2ccccc2)nc2ccccc12	-88	23µM	–	–	?	?
CCCn1c(=O)c(C(=O)NCCc2ccc(Cl)cc2)c(O)c2ccccc21	–	?	–	–	–	?
C=CC[C@H](CC(=O)N(CCO)Cc1ccccc1)C(=O)NCCOC(=O)[C@@H](CC=C)Cc1ccc(F)cc1	–	?	–	–	–	?
CC(NC(=O)CCC(=O)Nc1ccccc1O)c1ccccc1 (stereo not given)	–	–	–	·	–	–
